# Only some compounds are listed: those with a hit (about 6.2% of all), similar ones and a draw of the others.
# Marburg entry inh: Marburg virus entry inhibition; Marburg virus pseudotyped entry inhibition, cell reporter; Potency, µM (series often up to 37.8 µM), for inactives: at the highest dose activity change, negative = inhibition, hits mostly inhibitors; actives 1.8% (n = 300,000); AID 540276; calls by dose curve; tested in HEK293 cells; note: potency is the fitted concentration of half-maximal effect
# HCMV inh: human cytomegalovirus inhibition; HFF cells, HCMV-luciferase reporter, 72 h; active compounds read low; activity change, negative = inhibition, % at 57.5 µM; actives 4.5% (n = 410,000); AID 1259415; in the data active = activity change below about -60%; inconclusive = no clear call, values can overlap the other calls; inactive = above about -39%
#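 HFF cells seeded 16 h at 37C, treated with compounds, infected with luciferase-reporter HCMV at MOI 1 PFU/cell; luciferase read at 72 h post infection, normalized to buffer-only and Salinomycin controls.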
# Lassa entry inh: inhibitors of Lassa virus binding or cell entry; Potency, µM (highest dose often 37.9 µM), for inactives: top-dose activity change, negative = inhibition, most hits filed as inhibitors; actives 1.2% (n = 300,000); Lassa virus pseudotype entry inhibition, cell reporter; calls by dose curve; tested in HEK293 cells; note: potency is the fitted concentration of half-maximal effect; nearly all actives have a fitted effect of over 50% in size
# FMDV antiviral: antivirals against foot and mouth disease virus. FMDV antiviral cell-based qHTS. Potency, µM (doses to about 57.9 µM), inactives show top-dose activity change, negative = inhibition, usual class: inhibitors. actives 1.2% (n = 410,000); calls by dose curve; tested in HEK293T cells; note: read-out not given here; potency is the fitted concentration of half-maximal effect; nearly all actives have a fitted effect of over 45% in size
# Active calls of the source: *; ? = inconclusive; · = not tested or not shown; + = active, no number; ! = not active in a repeat; [ ] = dose if it differs, or a comment. % is set by controls: 0 for no effect and ±100 for the full control effect.
SMILES,Marburg entry inh,HCMV inh,Lassa entry inh,FMDV antiviral
Oc1ccccc1/C=N/NC(=S)NC1CC2C=CC1C2 (stereo not drawn),?,?,?,66.7%
COc1ccc(NC(=O)Cn2c(=O)n(Cc3ccccc3)c(=O)c3sc4ccccc4c32)cc1,-9.3%[46.1 µM],3.4,-0.4%[46.1 µM],-11.7%
CCOc1cc(NS(=O)(=O)c2ccc(OC)cc2)c(OCC)cc1NC(=O)c1ccco1,?,-96.7*,-12.7%,-7.2%
Cn1c(CS(=O)Cc2c(Cl)cccc2Cl)nnc1SCc1ccc(Cl)cc1 (stereo not drawn),-16.1%,-11.9,6.5%,-2.5%
Cc1ccc(CSc2nc3c(c(=O)[nH]c(=O)n3C)n2CCC(C)C)cc1,·,-1.2,·,?
CCOC(=O)c1nnn(-c2ccccc2C#N)c1C,3.7%,10.9,-2.4%,-4.3%
COc1cc(-c2nnc(SC/C=C/c3ccccc3)n2N)cc(OC)c1OC,?,23.8,0.1%,?
CCCCC(=O)N1CCc2cc(OC)c(OC)cc2C1COc1ccc(OC)cc1 (stereo not drawn),·,-98.3*,-14.6%[46.1 µM],0.0%
CCOc1cc(NC(=O)c2cccs2)c(OCC)cc1NC(=O)c1ccco1,-5.1%,31.0,-0.1%,4.6%
CCC1CCCCN1CCCNC(=O)c1csc2c1CCCCC2 (stereo not drawn),·,-31.4,·,-15.8%
O=S(Cc1ccc(Br)cc1)Cc1nnc(SCc2c(F)cccc2Cl)n1-c1ccccc1 (stereo not drawn),?,?,?,35.5µM*
c1cc(OCCN2CC2)ccn1,7.08µM*,-100.0*,-24.4%,-0.8%
O=C(/C=C/[C@H]1O[C@@H](n2cnc3c(NC(=O)c4ccccc4)ncnc32)[C@H](O)[C@@H]1O)NCCCc1ccccc1,·,19.8,·,-14.3%
CN(CCc1ccccc1)C(=O)c1ccc(NC(=O)Cc2ccc(NC(=O)C3CCN(C(=O)C4CCCCC4)CC3)cc2)cc1,·,-60.4*,·,-28.0%
COc1ccc(C(CC(=O)c2ccccc2)CC(=O)c2ccccc2)cc1,?,3.0,-29.2%[46.1 µM],0.8%
CCNc1nc(NCC)n2c(SC(C)C(=O)c3ccc(C)cc3)nnc2n1 (stereo not drawn),11.6µM*,?,-13.5%,?
COC(=O)c1ccccc1NC(=S)NC(NC(=O)COc1ccccc1)C(Cl)(Cl)Cl (stereo not drawn),?,-102.2*,-6.5%,7.2%
Cc1ccc(C)c(NC(=O)C(Sc2nc3ccc(C)cc3[nH]2)c2ccccc2)c1 (stereo not drawn),8.91µM*,-73.7*,?,?
CCOc1cc(NS(=O)(=O)CC)c(OCC)cc1NC(=O)c1ccco1,?,-77.4*,1.4%,-6.9%
COc1ccc(Cl)cc1NC(=O)C1CCCN(c2ncnc3onc(C)c23)C1 (stereo not drawn),·,-76.7*,-15.9%[46.1 µM],?
O=S(Cc1ccc(Br)cc1)Cc1nnc(SCc2ccc(Cl)cc2)n1-c1ccccc1 (stereo not drawn),?,-65.6*,12.6µM*,0.0%
Cc1ccc(S(=O)(=O)CC(=O)Nc2sc3c(c2C(N)=O)CCCC3)cc1,·,+,-3.5%[46.1 µM],1.7%
CC(=O)NC(NC(=S)Nc1ccc(C)cc1C)C(Cl)(Cl)Cl (stereo not drawn),·,5.3,·,-9.0%
CCn1c(/C=C/c2ccccc2Cl)nc2ccccc2c1=O,13.6%[46.1 µM],-78.9*,2.5%[46.1 µM],-3.2%
O=C(NCc1ccco1)c1csc2c1CCCC2,-0.2%[46.1 µM],-64.8*,8.1%,15.9%
SMILES,Marburg entry inh,HCMV inh,Lassa entry inh,FMDV antiviral
CC12C(=O)OC(=O)C1(C)C1CCC2O1 (stereo not drawn),3.26µM*,·,2.91µM*,?
Cc1cc(C)c2c(N=CN(C)C)c(C(=O)N3CCN(c4ncccn4)CC3)sc2n1,-26.0%[46.1 µM],11.4,-7.3%,-4.8%
O=c1c2ccccc2nc(/C=C/c2cccnc2)n1CCc1ccccc1,?,-74.8*,?,-24.6%
Cc1nn(CC(=O)N2c3ccccc3NC(=O)C2(C)C)c(C)c1[N+](=O)[O-],·,-81.8*,·,-29.1%
COc1ccc(OCCN2CCN(C(=O)c3ccc(OC)cc3)CC2)cc1,?,-89.7*,?,?
COc1ccc2nc(NC(=O)CSc3nnc(N)s3)sc2c1,27.4%,57.3,4.3%,15.2%
CCOC(=O)c1[nH]c(C)c(C(=O)c2cc(F)ccc2F)c1C,?,-85.7*,-16.1%,9.8%
O=C(COC(=O)c1ccco1)NCc1ccccc1Cl,18.7%[46.1 µM],18.7,13.6%[46.1 µM],11.4%
Cc1noc(C)c1CSCC(=O)OCC(=O)NC1CCCCC1,-6.7%,22.3,8.6%,-21.9%
CC1(C)CC(=O)C=C(C(=O)N2CCCC(CCC(=O)NCc3ccccc3F)C2)O1 (stereo not drawn),-9.4%[46.1 µM],9.5,-1.7%[46.1 µM],4.9%
O=S(=O)(Nc1nccs1)c1ccc(Br)cc1,5.4%[46.1 µM],6.6,10.6%,42.2%
Cc1ccc(NC(=S)NC(NC(=O)c2ccccc2C)C(Cl)(Cl)Cl)c(C)c1 (stereo not drawn),23.1µM*,-26.0,?,-26.1%
Cc1cccc(/C=C/c2nc3ccccc3c(=O)[nH]2)c1,?,7.4,3.55µM*,38.0%
CCC1CCCCN1C(=O)Nc1ccc(F)cc1 (stereo not drawn),3.2%,25.9,-20.6%[14.3 µM],25.6%
O=C1OC(/C(=C\Nc2cc(Cl)ccc2O)[N+](=O)[O-])c2ccccc21 (stereo not drawn),?,-77.0*,19.3%,-27.1%
Cc1ccc(Sc2nc(C)c([N+](=O)[O-])c(C)c2C#N)cc1,-5.0%[46.1 µM],-69.7*,-1.3%,-26.5%
O=C1CN(S(=O)(=O)c2ccc(Cl)cc2C(F)(F)F)CCN1,20.9%[46.1 µM],-60.3*,3.0%,3.6%
C=C(C)COc1ccc(-c2n[nH]c(C)c2-c2ccc(OC)cc2)c(O)c1,?,-106.2*,?,25.1µM*
CC(C)c1ccc(NC(=O)C2CCN(S(=O)(=O)c3ccc4c(c3)NC(=O)CO4)CC2)cc1,·,-68.1*,·,?
CCCc1cc(C(=O)Cc2ccc(F)cc2)c(O)cc1O,10.9%,-20.2,-6.8%,-11.4%
CC1(C)C(=O)Nc2ccccc2N1C(=O)Cn1ncc(Cl)c(Cl)c1=O,·,11.7,·,-21.7%
Cc1[nH]c2ccc3ccccc3c2c(=O)c1C/C=C/Cl,-14.1%,-89.1*,19.7%,-2.9%
CCc1ccc(CNC(=O)c2ccc3c(c2)NC(=O)C(N2CCOCC2)S3)cc1 (stereo not drawn),·,?,·,-22.6%
Cc1cccc(C(=O)Nc2nnc(S(=O)(=O)N(C)Cc3ccc(Cl)cc3)s2)c1,·,?,26.0%[46.1 µM],-13.9%
Cc1ccc2c(c1)-c1ncc(C(=O)c3cc(Br)ccc3O)cc1CO2,-14.2%[46.1 µM],-89.9*!,-11.5%[46.1 µM],13.2%
SMILES,Marburg entry inh,HCMV inh,Lassa entry inh,FMDV antiviral
Cc1ccccc1-n1c(=O)c(C#N)cc2c(=O)n3ccccc3nc21,-2.7%,-24.1,8.1%,-18.2%
CCCOP(=O)(OCCC)C(Nc1ccc(C(C)C)cc1)c1ccc([N+](=O)[O-])cc1 (stereo not drawn),?,51.9,?,?
COCC(C)n1c(C)cc(C(=O)COC(=O)c2c(C)nn(-c3ccccc3)c2C)c1C (stereo not drawn),?,6.3,?,-8.6%
CCCC(=O)OCC(=O)NCc1ccc(Cl)cc1,3.5%[46.1 µM],4.6,-1.3%,-2.1%
CCCCN(C(=O)c1ccc2c(c1)OCCO2)c1c(N)n(CCCC)c(=O)[nH]c1=O,0.5%,-18.0,16.9%,-9.3%
O=C(COC(=O)CC(c1ccccc1)c1ccccc1)NCc1ccc(Cl)cc1,?,20.9,?,35.5µM*
O=Cc1cnc(N2CCN(c3ccccc3)CC2)s1,?,13.9,2.2%[46.1 µM],-1.9%
COCc1cc(N2CCCC2)nc(-c2ccccc2)n1,-0.4%[46.1 µM],-25.2,3.2%,-6.4%
CCc1ccc(OCC(=O)NC(NC(=S)Nc2ccccc2)C(Cl)(Cl)Cl)cc1 (stereo not drawn),?,-26.7,?,0.0%

# Assay outcomes from PubChem BioAssay.
